# In PMC7862700, “An all-to-all approach to the identification of sequence-specific readers for epigenetic DNA modifications on cytosine”:
# What was measured:
# Experiment in all cases: DAPPL (digital affinity profiling via proximity ligation, sequencing); 10 mM Tris-HCl pH 7.5, 50 mM NaCl, 1 mM DTT, 4% glycerol, room temperature, 30 min; GST-TFs on glutathione beads, 16-mer random dsDNA library, 0.1% formaldehyde crosslink after washing; high values mean tight binding
# FLI1 = biological target: T1, FLI1 (Homo sapiens, UniProt Q01543 1-452); conditions: protein: recombinant; tags: N-terminal GST; dsDNA, one strand shown
# T1 sequence: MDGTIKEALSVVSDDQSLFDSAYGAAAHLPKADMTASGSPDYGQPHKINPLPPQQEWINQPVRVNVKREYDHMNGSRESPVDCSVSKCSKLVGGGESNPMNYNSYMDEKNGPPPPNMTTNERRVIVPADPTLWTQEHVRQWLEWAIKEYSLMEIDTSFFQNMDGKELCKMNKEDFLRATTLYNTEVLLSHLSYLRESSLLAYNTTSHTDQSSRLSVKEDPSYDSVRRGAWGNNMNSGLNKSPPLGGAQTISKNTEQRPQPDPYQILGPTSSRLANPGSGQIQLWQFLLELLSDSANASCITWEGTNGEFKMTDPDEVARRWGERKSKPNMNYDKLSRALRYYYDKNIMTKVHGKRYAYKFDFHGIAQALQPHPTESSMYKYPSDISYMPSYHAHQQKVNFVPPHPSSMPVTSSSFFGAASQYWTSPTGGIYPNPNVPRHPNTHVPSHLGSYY
# Method in brief: (§1)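 Human transcription factors carrying a GST fusion were produced in yeast, bound to glutathione beads, tagged with DNA barcodes and pooled together with a tag-only sample. Each pool was held with 200 nmole of a random double-stranded 16-mer DNA library in Tris/NaCl/DTT/glycerol buffer for 30 min at room temperature, then washed, crosslinked in 0.1% formaldehyde, proximity-ligated with BsaI/T4 ligase (1 h, 37 °C), PCR-amplified and sequenced on an Illumina NextSeq500. Binding signal is the read frequency of each hexamer for a given factor divided by its frequency in the tag-only sample.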
# ELK1 = biological target: T2, ELK1 (Homo sapiens, UniProt P19419 1-428); conditions: protein: recombinant; tags: N-terminal GST; dsDNA, one strand shown
# T2 sequence: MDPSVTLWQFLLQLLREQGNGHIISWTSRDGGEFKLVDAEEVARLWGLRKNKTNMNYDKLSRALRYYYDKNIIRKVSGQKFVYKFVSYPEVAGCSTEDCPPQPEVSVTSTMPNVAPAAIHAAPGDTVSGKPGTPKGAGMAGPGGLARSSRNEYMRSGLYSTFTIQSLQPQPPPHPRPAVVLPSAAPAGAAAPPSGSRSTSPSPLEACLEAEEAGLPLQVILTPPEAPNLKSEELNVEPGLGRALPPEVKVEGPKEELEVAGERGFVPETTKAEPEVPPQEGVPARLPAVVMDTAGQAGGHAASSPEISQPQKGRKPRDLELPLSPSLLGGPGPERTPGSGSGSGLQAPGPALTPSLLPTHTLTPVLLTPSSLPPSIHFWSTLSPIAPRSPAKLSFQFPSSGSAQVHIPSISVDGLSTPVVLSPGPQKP
# Method in brief: as §1
# GABPA = biological target: T3, GABPA (Homo sapiens, UniProt Q06546 1-454); conditions: protein: recombinant; tags: N-terminal GST; dsDNA, one strand shown
# T3 sequence: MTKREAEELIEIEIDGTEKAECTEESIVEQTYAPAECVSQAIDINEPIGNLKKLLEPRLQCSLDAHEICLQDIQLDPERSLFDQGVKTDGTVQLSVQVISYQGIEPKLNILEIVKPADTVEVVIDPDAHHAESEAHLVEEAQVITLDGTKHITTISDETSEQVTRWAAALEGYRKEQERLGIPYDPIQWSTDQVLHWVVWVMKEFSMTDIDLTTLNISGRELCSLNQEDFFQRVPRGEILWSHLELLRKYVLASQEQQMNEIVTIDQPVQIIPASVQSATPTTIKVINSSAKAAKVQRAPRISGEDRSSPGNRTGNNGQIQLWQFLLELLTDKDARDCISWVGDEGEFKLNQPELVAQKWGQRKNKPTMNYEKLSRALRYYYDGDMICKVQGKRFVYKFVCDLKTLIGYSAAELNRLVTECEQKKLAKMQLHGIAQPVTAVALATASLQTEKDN
# Method in brief: as §1
# ERG = biological target: T4, ERG (Homo sapiens, UniProt P11308 1-479); conditions: protein: recombinant; tags: N-terminal GST; dsDNA, one strand shown
# T4 sequence: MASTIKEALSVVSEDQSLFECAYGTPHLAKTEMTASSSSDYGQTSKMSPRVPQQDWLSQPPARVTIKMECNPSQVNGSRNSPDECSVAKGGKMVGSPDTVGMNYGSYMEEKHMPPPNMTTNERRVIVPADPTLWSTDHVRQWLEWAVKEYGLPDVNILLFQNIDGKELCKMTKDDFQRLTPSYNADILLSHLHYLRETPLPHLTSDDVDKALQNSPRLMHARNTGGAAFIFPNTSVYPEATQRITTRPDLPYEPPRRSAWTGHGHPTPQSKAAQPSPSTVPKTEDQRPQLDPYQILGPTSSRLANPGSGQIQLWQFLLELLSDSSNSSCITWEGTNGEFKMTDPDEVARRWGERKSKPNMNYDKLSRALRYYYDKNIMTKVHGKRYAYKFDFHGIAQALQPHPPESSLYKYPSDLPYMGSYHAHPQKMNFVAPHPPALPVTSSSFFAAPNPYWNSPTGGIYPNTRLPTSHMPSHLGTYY
# Method in brief: as §1
# ELF1 = ELF1 (Homo sapiens, UniProt P32519 1-619); conditions: protein: recombinant; tags: N-terminal GST; dsDNA, one strand shown
# Method in brief: as §1
# EHF = biological target: T5, EHF (Homo sapiens, UniProt Q9NZC4 1-300); conditions: protein: recombinant; tags: N-terminal GST; dsDNA, one strand shown
# T5 sequence: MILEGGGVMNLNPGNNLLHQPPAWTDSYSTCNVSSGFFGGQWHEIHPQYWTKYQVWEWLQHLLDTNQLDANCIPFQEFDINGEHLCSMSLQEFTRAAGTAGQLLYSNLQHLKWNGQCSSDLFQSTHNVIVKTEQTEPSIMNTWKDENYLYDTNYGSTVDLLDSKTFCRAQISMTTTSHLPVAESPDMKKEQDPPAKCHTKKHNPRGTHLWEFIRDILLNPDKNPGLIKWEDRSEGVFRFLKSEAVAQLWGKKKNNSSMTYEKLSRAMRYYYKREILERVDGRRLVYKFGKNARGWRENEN
# Method in brief: as §1
# SPI1 = SPI1 (Homo sapiens, UniProt P17947 1-270); conditions: protein: recombinant; tags: N-terminal GST; dsDNA, one strand shown
# Method in brief: as §1
# SPIB = SPIB (Homo sapiens, UniProt Q01892 1-262); conditions: protein: recombinant; tags: N-terminal GST; dsDNA, one strand shown
# Method in brief: as §1
# ELK3 = biological target: T6, ELK3 (Homo sapiens, UniProt P41970 1-407); conditions: protein: recombinant; tags: N-terminal GST; dsDNA, one strand shown
# T6 sequence: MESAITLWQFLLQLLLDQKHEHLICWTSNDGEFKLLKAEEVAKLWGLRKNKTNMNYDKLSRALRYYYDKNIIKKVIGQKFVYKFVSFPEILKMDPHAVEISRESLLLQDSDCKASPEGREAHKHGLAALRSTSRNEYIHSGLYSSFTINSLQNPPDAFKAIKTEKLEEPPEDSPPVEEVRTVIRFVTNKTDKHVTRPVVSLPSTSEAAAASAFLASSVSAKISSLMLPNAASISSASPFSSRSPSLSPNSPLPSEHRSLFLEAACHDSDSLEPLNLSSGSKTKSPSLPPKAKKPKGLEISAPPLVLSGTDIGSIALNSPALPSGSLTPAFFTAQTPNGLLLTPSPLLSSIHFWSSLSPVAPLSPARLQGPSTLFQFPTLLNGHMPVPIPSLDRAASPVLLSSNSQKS
# Method in brief: as §1
# FEV = biological target: T7, FEV (Homo sapiens, UniProt Q99581 1-238); conditions: protein: recombinant; tags: N-terminal GST; dsDNA, one strand shown
# T7 sequence: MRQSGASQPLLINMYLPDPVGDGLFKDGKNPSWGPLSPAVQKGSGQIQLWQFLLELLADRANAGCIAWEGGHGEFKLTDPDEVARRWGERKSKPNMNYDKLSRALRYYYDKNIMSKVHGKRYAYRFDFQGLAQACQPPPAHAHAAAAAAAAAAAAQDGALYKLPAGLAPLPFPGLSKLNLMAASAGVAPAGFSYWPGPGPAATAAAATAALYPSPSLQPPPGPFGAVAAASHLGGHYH
# Method in brief: as §1
# ETV5 = ETV5 (Homo sapiens, UniProt P41161 1-510); conditions: protein: recombinant; tags: N-terminal GST; dsDNA, one strand shown
# Method in brief: as §1
# HSF1 = HSF1 (Homo sapiens, UniProt Q00613 1-529); conditions: protein: recombinant; tags: N-terminal GST; chain copies: 3; dsDNA, one strand shown
# Method in brief: as §1
# SPIC = biological target: T8, SPIC (Homo sapiens, UniProt Q8N5J4 1-248); conditions: protein: recombinant; tags: N-terminal GST; dsDNA, one strand shown
# T8 sequence: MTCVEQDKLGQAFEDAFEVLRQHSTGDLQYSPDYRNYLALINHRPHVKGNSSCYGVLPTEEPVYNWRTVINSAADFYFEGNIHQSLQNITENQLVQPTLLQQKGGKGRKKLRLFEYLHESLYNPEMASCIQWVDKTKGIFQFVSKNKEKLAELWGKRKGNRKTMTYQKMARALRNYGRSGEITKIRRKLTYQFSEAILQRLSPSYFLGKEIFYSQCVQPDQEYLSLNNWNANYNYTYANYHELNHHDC
# Method in brief: as §1
# ELF4 = ELF4 (Homo sapiens, UniProt Q99607 1-663); conditions: protein: recombinant; tags: N-terminal GST; dsDNA, one strand shown
# Method in brief: as §1
# ELK4 = biological target: T9, ELK4 (Homo sapiens, UniProt P28324-2 1-405); conditions: protein: recombinant; tags: N-terminal GST; dsDNA, one strand shown
# T9 sequence: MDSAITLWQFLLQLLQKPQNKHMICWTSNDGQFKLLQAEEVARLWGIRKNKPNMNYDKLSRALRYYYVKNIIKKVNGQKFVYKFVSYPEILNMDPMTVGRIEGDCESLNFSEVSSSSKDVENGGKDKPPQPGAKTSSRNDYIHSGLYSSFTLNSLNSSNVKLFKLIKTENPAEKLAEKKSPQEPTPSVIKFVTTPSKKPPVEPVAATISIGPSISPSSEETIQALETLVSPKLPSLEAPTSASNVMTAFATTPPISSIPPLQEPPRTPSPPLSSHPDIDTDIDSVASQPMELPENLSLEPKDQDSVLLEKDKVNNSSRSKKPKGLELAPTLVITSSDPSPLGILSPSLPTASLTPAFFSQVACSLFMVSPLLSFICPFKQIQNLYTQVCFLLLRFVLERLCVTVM
# Method in brief: as §1
# ETV2 = biological target: T10, ETV2 (Homo sapiens, UniProt O00321 1-342); conditions: protein: recombinant; tags: N-terminal GST; dsDNA, one strand shown
# T10 sequence: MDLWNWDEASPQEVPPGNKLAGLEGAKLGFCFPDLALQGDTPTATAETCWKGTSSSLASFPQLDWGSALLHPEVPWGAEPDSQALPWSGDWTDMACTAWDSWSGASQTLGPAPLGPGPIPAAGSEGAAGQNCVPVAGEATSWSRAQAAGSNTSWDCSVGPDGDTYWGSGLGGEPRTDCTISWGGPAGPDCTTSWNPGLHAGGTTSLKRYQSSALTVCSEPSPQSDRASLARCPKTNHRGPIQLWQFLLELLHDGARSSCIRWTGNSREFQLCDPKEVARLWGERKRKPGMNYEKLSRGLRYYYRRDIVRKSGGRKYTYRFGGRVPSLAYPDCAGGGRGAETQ
# Method in brief: as §1
# ELF3 = biological target: T11, ELF3 (Homo sapiens, UniProt P78545 1-371); conditions: protein: recombinant; tags: N-terminal GST; dsDNA, one strand shown
# T11 sequence: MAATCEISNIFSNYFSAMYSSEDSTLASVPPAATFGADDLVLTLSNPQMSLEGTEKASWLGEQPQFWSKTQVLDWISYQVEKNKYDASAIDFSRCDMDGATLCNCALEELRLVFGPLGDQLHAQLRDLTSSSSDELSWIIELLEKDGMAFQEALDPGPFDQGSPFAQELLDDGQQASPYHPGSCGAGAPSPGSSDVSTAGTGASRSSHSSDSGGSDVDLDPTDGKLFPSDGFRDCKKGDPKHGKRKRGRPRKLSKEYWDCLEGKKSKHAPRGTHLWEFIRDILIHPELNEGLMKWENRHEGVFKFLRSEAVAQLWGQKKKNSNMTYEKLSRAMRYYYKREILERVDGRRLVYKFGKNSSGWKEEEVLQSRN
# Method in brief: as §1
# ETV1 = ETV1 (Homo sapiens, UniProt P50549 1-477); conditions: protein: recombinant; tags: N-terminal GST; dsDNA, one strand shown
# Method in brief: as §1
# Sequence of SPIB (Q01892 whole entry): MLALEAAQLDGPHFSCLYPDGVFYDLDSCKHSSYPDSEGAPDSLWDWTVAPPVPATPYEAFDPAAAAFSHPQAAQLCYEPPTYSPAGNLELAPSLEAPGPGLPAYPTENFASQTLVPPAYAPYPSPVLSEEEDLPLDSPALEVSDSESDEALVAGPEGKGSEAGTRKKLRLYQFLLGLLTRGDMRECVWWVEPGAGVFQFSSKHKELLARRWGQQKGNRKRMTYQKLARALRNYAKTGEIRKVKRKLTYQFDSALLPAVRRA
# Sequence of HSF1 (Q00613 whole entry): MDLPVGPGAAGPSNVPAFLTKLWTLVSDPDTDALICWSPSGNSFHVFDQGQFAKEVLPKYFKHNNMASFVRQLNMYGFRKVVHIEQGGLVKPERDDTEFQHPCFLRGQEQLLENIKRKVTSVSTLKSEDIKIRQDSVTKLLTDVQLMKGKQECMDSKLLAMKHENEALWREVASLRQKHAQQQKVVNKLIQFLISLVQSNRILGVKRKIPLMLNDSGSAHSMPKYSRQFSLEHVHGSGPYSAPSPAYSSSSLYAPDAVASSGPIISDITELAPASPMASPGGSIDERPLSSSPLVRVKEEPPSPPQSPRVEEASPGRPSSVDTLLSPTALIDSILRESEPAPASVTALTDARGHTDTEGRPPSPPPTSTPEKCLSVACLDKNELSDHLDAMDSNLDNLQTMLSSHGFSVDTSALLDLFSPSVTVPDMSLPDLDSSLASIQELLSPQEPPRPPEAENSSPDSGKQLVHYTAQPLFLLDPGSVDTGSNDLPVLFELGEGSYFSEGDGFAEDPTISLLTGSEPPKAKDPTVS
# Sequence of ETV5 (P41161 whole entry): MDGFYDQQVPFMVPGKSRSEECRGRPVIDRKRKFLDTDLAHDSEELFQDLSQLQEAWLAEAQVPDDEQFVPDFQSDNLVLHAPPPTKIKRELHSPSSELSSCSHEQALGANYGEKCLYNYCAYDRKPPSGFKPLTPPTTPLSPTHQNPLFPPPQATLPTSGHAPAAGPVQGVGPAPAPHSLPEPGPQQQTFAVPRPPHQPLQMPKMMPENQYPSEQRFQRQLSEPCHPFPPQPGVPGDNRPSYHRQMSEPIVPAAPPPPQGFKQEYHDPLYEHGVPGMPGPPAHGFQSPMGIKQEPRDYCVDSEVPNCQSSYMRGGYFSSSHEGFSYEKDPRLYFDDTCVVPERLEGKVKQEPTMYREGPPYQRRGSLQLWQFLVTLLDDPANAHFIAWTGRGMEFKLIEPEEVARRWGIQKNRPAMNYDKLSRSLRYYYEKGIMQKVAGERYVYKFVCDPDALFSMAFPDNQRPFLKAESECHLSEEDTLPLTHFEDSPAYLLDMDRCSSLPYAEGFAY
# Sequence of ETV1 (P50549 whole entry): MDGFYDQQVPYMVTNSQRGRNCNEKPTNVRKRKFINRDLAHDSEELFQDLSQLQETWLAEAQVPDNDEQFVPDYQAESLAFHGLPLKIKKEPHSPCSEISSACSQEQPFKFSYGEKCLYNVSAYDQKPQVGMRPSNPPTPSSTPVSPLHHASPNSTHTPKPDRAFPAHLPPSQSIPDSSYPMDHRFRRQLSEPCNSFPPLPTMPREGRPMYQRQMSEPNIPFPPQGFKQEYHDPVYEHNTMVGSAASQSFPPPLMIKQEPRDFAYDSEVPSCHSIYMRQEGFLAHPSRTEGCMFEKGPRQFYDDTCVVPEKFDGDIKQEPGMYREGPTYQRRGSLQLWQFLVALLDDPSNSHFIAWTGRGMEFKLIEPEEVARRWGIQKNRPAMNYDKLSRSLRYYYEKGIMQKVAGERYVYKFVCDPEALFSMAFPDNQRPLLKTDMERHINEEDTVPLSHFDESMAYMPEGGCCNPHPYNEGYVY
# Sequence of ELF4 (Q99607 whole entry): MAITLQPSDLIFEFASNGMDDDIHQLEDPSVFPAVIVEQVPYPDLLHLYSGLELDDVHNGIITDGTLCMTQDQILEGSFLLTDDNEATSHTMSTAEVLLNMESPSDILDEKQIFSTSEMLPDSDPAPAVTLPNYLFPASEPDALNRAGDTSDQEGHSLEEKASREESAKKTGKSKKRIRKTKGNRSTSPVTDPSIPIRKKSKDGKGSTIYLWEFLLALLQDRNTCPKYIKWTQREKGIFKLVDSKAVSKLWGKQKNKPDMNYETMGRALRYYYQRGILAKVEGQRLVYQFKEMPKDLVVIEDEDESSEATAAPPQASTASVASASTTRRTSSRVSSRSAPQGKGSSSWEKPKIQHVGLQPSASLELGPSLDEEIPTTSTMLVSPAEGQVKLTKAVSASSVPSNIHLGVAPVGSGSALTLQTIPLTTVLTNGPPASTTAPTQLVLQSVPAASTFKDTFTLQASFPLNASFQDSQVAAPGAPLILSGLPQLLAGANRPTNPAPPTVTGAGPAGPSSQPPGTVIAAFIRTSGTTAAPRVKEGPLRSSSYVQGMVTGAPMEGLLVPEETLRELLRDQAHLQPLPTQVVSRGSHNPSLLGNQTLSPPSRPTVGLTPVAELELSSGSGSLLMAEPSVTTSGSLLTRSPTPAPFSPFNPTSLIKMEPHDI
# Sequence of ELF1 (P32519 whole entry): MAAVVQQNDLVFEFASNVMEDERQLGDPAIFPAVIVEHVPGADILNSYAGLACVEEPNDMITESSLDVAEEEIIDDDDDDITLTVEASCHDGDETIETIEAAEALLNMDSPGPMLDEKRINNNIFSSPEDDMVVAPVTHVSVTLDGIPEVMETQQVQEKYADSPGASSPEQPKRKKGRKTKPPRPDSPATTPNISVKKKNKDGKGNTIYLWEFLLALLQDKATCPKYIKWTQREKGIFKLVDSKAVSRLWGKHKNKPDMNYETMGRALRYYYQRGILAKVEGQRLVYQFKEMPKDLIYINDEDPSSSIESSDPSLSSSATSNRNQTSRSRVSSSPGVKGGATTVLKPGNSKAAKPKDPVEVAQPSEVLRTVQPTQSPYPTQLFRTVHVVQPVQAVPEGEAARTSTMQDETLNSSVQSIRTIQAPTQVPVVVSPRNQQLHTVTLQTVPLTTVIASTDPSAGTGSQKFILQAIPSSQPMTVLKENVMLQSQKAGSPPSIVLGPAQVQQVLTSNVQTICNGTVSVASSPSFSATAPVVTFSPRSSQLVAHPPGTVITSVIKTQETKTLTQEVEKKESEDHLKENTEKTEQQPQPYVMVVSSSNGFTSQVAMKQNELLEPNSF
sequence,measurement,setting,value
GTCTTC,binding signal,FLI1,"1.4 fold enrichment (6-mer frequency, TF over GST control)"
same,binding signal,ELK1,"1.31 fold enrichment (6-mer frequency, TF over GST control)"
same,binding signal,GABPA,"1.19 fold enrichment (6-mer frequency, TF over GST control)"
same,binding signal,ERG,"1.42 fold enrichment (6-mer frequency, TF over GST control)"
same,binding signal,ELF1,"1.43 fold enrichment (6-mer frequency, TF over GST control)"
same,binding signal,EHF,"1.31 fold enrichment (6-mer frequency, TF over GST control)"
same,binding signal,SPI1,"1.28 fold enrichment (6-mer frequency, TF over GST control)"
same,binding signal,SPIB,"1.29 fold enrichment (6-mer frequency, TF over GST control)"
same,binding signal,ELK3,"1.17 fold enrichment (6-mer frequency, TF over GST control)"
same,binding signal,FEV,"1.34 fold enrichment (6-mer frequency, TF over GST control)"
same,binding signal,ETV5,"1.31 fold enrichment (6-mer frequency, TF over GST control)"
same,binding signal,HSF1,"1.17 fold enrichment (6-mer frequency, TF over GST control)"
same,binding signal,SPIC,"1.18 fold enrichment (6-mer frequency, TF over GST control)"
same,binding signal,ELF4,"1.23 fold enrichment (6-mer frequency, TF over GST control)"
same,binding signal,ELK4,"1.14 fold enrichment (6-mer frequency, TF over GST control)"
same,binding signal,ETV2,"1.22 fold enrichment (6-mer frequency, TF over GST control)"
same,binding signal,ELF3,"1.46 fold enrichment (6-mer frequency, TF over GST control)"
same,binding signal,ETV1,"1.29 fold enrichment (6-mer frequency, TF over GST control)"
